Records with an inconclusive call do not appear. Unmarked numbers belong to inactive results. Active and inactive are the calls of the source. Calls come from the whole dose curve; as a rule, active = well fitted inhibition curve with a large enough effect; inconclusive = small, poorly fitted or top-dose-only effect; inactive = no such curve, though single readings can be large or run the other way.
Potency is the fitted concentration of half-maximal effect.

A short description of the test: Primary qHTS for inhibitors of La Crosse Virus (LACV) - induced cell death in SH-SY5Y cells (AID 1508616).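 For activity change: top concentration of the series differs between compounds; 0% = infected DMSO wells and 100% = uninfected DMSO wells; higher means more rescue of cells from virus-induced death.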 Conditions: SH-SY5Y LACV cytopathicity rescue, ATP luminescence, 6 d; series mostly up to 4.29 µM; activity change: at the top concentration. An excerpt:
Assay Provider: Karin Peterson Ph.D.
National Institute of Allergy and Infection Diseases, National Institute of Health
La Crosse Virus (LACV) is a California serogroup mosquito-borne arbovirus, family Peribunyaviridae, which is an endemic pathogen in North America and can induce a rare, life-threatening neurological disease in children. LACV was first isolated in the early 1960s, from a summer "rural encephalitis" case in La Crosse, Wisconsin, USA. Since then, LACV encephalitis cases have been found in more than twenty states, with most cases in the Mississippi and Ohio River basins. The life cycle of LACV is maintained between the vector, the eastern tree-hole mosquito Aedes triseriatus, and vertebrate hosts including eastern gray squirrels (Sciurus carolinensis) and chipmunks (Tamiasstriatus grinseus). […] Most LACV infections in humans are asymptomatic or induce mild clinical symptoms of fever, headache, lethargy and vomiting. However, in some cases LACV can cause severe neuroinvasive disease, including encephalitis, meningitis, and meningoencephalitis, requiring hospitalization. To date, there is neither a licensed vaccine nor a Food and Drug Administration (FDA) approved antiviral therapy available to prevent or treat LACV encephalitis. The primary treatment for viral encephalitis is palliative care due to the lack of therapeutics. In the current study, we conducted a screen of 4,096 FDA approved and bioactive small molecules against LACV, by screening for rescue of LACV-induced cell death in SH-SY5Y cells.
LACV-induced cytopathicity assay
SEQUENCE No. (1,2, 3, etc.); […] (e.g., Cells, Incubation, Reagent, etc.); VALUE and DESCRIPTION.
1. Reagent; 2 uL; Cell solution.
3. Compounds; 23nL; Compound library
4. Reagent; 12 uL; LACV virus
6. Reagent; 24 uL; ATPLite (PerkinElmer)
7. Time; 5 min; Room temperature
8. Detection; Luminescence; View
NOTES (numbers refer to sequence above)
1. Seed 6000 SH-SY5Y cells (ATCC CRL-2266) in 2 microL/well media (DMEM/F12 10% FBS, 1x L-Glutamine, 1x Pyruvate, 1x NEAA, 1x Pen/Strep) in 384-well assay plates (tissue culture treated, white, solid bottom).
2. Incubate at 37 degrees C with 5% CO2 for 24 hr.
3. Dispense 23 nL/well compounds in DMSO via pin transfer.
4. Dispense 12 microL/well of LACV (LACV/human/1978) in media at 0.01 MOI.
5. Incubate at for 6 days at 37C 5% CO2
6. Dispense 24 microL/well of ATPLite 1step Luminescence assay system (PerkinElmer).
7. Incubate for 5 min at room temperature.
8. Read luminescence signal (Viewlux plate reader, PerkinElmer). Data was normalized with DMSO control wells containing LACV as 0%, and DMSO control wells without virus as 100%.
Turning to `C[C@]12C=CC(=O)C=C1CC[C@@H]1[C@@H]2C(=O)C[C@@]2(C)[C@H]1CC[C@]2(O)C(=O)CO`, the “activity change” value was 11.9%.

Take `COc1ccc2cc3[n+](cc2c1OC)CCc1cc2c(cc1-3)OCO2`: the “activity change” value is -16.1%. With `CC(C)C[C@H](NC(=O)[C@H](CCc1ccccc1)NC(=O)CN1CCOCC1)C(=O)N[C@@H](Cc1ccccc1)C(=O)N[C@@H](CC(C)C)C(=O)[C@@]1(C)CO1`, the Potency was 0.355 µM (active). On to `CN(CCOc1ccc(CC2SC(=O)NC2=O)cc1)c1ccccn1` (stereo not given), for which the “activity change” value is 14.6%.

As for `CCC(=O)O[C@]1(C(=O)CCl)[C@@H](C)C[C@H]2[C@@H]3CCC4=CC(=O)C=C[C@]4(C)[C@@]3(F)[C@@H](O)C[C@@]21C`, the “activity change” value was 49.5%.

Take `CCn1cc(C(=O)O)c(=O)c2cc(F)c(N3CCN(C)CC3)cc21`: the “activity change” value was -4.07% [at 1.78 µM]. Turning to `NNC(=O)c1ccncc1`, the “activity change” value was 7.01%. On the same count and under the same terms, as for `CC1=CC(=O)c2ccccc2C1=O`, the figure is 15.2%; as for `C[C@@H]1C[C@H]2[C@@H]3CCC4=CC(=O)C=C[C@]4(C)[C@@]3(Cl)[C@@H](O)C[C@]2(C)[C@@]1(OC(=O)c1ccco1)C(=O)CCl`, 48%. On the same count and under the same terms, as for `COc1cc(NS(=O)(=O)c2ccc(N)cc2)nc(OC)n1`, the figure is 13.8%; as for `CN(C)CCc1c[nH]c2ccc(CS(=O)(=O)N3CCCC3)cc12`, -3.93%. The same measure, in the same setting: next, `O=C(NCC1CN(c2ccc(N3CCOCC3=O)cc2)C(=O)O1)c1ccc(Cl)s1` (stereo not given): 15.6%; `NC(=O)c1cccc(N)c1`: 11.7% [at 9.63 µM]. `CCn1cc(C(=O)O)c(=O)c2cc(F)c(N3CCNCC3)nc21`: the “activity change” value is 13%. The same measure, in the same setting: as for `NCCCC(O)(P(=O)(O)O)P(=O)(O)O`, the figure is 7.2%; as for `Cc1noc(NS(=O)(=O)c2ccc(N)cc2)c1C`, 26.4%; as for `CCc1cc(C(N)=S)ccn1`, 37%. Same read-out and setting: as for `O=c1cc(O)c(Cl)c[nH]1`, the figure is -3.05%; as for `CCOC(=O)[C@H](CCc1ccccc1)N[C@H]1CS[C@H](c2cccs2)CN(CC(=O)O)C1=O`, -3.01%. The same measure, in the same setting: as for `COc1nc(N)nc2c1ncn2[C@@H]1O[C@H](CO)[C@@H](O)[C@@H]1O`, the figure is 0.623%; as for `CN1CCN(c2c(F)cc3c(=O)c(C(=O)O)cn(CCF)c3c2F)CC1`, 0.651%. In the case of `O=P(O)(O)C(O)(Cc1cccnc1)P(=O)(O)O`, the “activity change” value is -2.9%. On the same count and under the same terms, as for `CC(=O)CC(c1ccccc1)c1c(O)c2ccccc2oc1=O` (stereo not given), the figure is 1.45%.

In the case of `CCN(C)C(=O)Oc1cccc([C@H](C)N(C)C)c1`, the “activity change” value was 52.2%.

In the case of `Cc1cccc(N(C)C(=S)Oc2ccc3ccccc3c2)c1`, the “activity change” value is -14.3%. On the same count and under the same terms, next, `Nc1nc(N)c2nc(CNc3ccc(C(=O)NC(CCC(=O)O)C(=O)O)cc3)cnc2n1` (stereo not given): -10.9% [at 9.63 µM]; `N[C@@H](Cc1ccc(O)c(O)c1)C(=O)O`: -0.943% [at 9.63 µM]. Same read-out and setting: as for `O=NN(CCCl)C(=O)NC1CCCCC1`, the figure is 2.36%; as for `COc1cccc(N(C)C(=S)Oc2ccc3c(c2)CCCC3)n1`, 35.6%; as for `CN(C)CCc1c[nH]c2ccc(C[C@H]3COC(=O)N3)cc12`, 4.9%.

With `CC(C)OC(=O)C(C(=O)OC(C)C)=C1SC=CS1`, the “activity change” value was 16.4%. On the same count and under the same terms, next, `Cc1cccc(Nc2ccncc2S(=O)(=O)NC(=O)NC(C)C)c1`: 14.5%; `Cc1nnc(NS(=O)(=O)c2ccc(N)cc2)s1`: 0.0346%; `CNC1CCCN(c2c(F)cc3c(=O)c(C(=O)O)cn(C4CC4)c3c2OC)C1` (stereo not given): -6.97%. The same measure, in the same setting: as for `NC(=O)c1cccnc1`, the figure is 15.1%.

Turning to `CO[C@@H]1[C@@H](OC(N)=O)[C@@H](O)[C@H](Oc2ccc3c(O)c(NC(=O)c4ccc(O)c(CC=C(C)C)c4)c(=O)oc3c2C)OC1(C)C`, the “activity change” value is 9.06%.

On to `CCN[C@H]1C[C@H](C)S(=O)(=O)c2sc(S(N)(=O)=O)cc21`, for which the “activity change” value is -0.403%. `CCCc1cc(C(N)=S)ccn1`: the “activity change” value is 17%. Turning to `CC(=O)[C@H]1CC[C@H]2[C@@H]3CC=C4C[C@@H](O)CC[C@]4(C)[C@H]3CC[C@]12C`, the “activity change” value was 8.22%. Still for that read-out and setting: next, `Cc1cc(NS(=O)(=O)c2ccc(N)cc2)no1`: -1.19%.

The values are drawn from PubChem BioAssay (NCATS).
